# Measurements as given in PubChem BioAssay (NCATS).
# Results filed as inconclusive are left out. A call without a number means that no potency is given here. Active and inactive are the calls of the source. Calls come from the whole dose curve; as a rule, active = well fitted curve in the direction sought with a large enough effect; inconclusive = small, poorly fitted or top-dose-only effect, or another doubt; inactive = no such curve, though single readings can be large; an effect the other way counts as inactive or inconclusive.
# Legend:
# [1] = qHTS Screen of the MIPE 4.0 Collection Against Ewings Sarcoma (TC71) (AID 1259253); note: potency is the fitted concentration of half-maximal effect; nearly all actives have a fitted effect of over 40% in size
# Procedure, shortened: (§1)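 Here, cells in 5% FBS RPMI were exposed for two days (48 h) to compound dilutions added four hours after plating. ATP-based CellTiter-Glo luminescence measured viability, normalized to vehicle and no-cell blanks.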
# [2] = Identifying Small Molecule Inhibitors of Pancreatic Cancer Stem Cells (SN12C, Adherent) (AID 1259358);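 note: cell survival measured after 48 h of compound exposure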; note: potency is the fitted concentration of half-maximal effect
# Procedure, shortened: (§2)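 Luminescent ATP readout (CellTiter-Glo) quantifies surviving cells after a 48 h drug incubation. Normalization uses DMSO wells as no inhibition and media-only wells as full inhibition; bortezomib served as positive control.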
# [3] = qHTS Screen of the MIPE 4.0 Collection Against Ewings Sarcoma (TC32) (AID 1259256); note: nearly all actives have a fitted effect of over 45% in size; note: potency is the fitted concentration of half-maximal effect
# Procedure, shortened: as §1
# [4] = qHTS assay to identify small molecule inhibitors of chordoma cells - UCH-1 (AID 1259355); note: nearly all actives have a fitted effect of over 55% in size
# Procedure, shortened: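 A 48hr growth-inhibition format: each drug tested at 15 concentrations together with added auranofin, camptothecin, doxorubicin, rubitecan and topotecan, with cell viability quantified as CellTiter-Glo luminescence.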
# [5] = Identifying Small Molecule Inhibitors of Pancreatic Cancer Stem Cells (A2780, Spheroid) (AID 1259357); details: Potency: A2780 spheroid viability;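 note: compound exposure lasted 48 h before the ATP luminescence read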
# Procedure, shortened: (§3)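 Spheroids grown 14 days in stem cell media on hydrogel-coated nonadherent plates; 2D lines seeded directly. Compounds added after 4 h attachment, 48 h at 37C, 5% CO2; CellTiter-Glo luminescence normalized to DMSO (no inhibition) and no-cell wells (full inhibition).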
# [6] = Identifying Small Molecule Inhibitors of Pancreatic Cancer Stem Cells (SN12C, Spheroid) (AID 1259360); details: Potency: SN12C spheroid viability; note: potency is the fitted concentration of half-maximal effect
# Procedure, shortened: as §3
# [7] = Identifying Small Molecule Inhibitors of Pancreatic Cancer Stem Cells (A278, Adherent) (AID 1259361); note: nearly all actives have a fitted effect of over 35% in size
# Procedure, shortened: as §2
# [8] = qHTS Screen of the MIPE 4.0 Collection Against Ewings Sarcoma (EW8) (AID 1259255); note: nearly all actives have a fitted effect of over 35% in size; note: potency is the fitted concentration of half-maximal effect
# Procedure, shortened: as §1
# [9] = Identifying Small Molecule Inhibitors of Pancreatic Cancer Stem Cells (Panc1, Adherent) (AID 1259362); details: Potency: viability; note: potency is the fitted concentration of half-maximal effect
# Procedure, shortened: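 Endpoint: ATP-based luminescence, 48 h drug exposure. Bortezomib at 9.2 uM final as full-kill control; DMSO vehicle as negative control; activity normalized between vehicle and cell-free wells.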
# [10] = Identifying Small Molecule Inhibitors of Pancreatic Cancer Stem Cells (Panc1, Spheroid) (AID 1259359);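 note: potency is the fitted concentration of half-maximal effect; compound exposure lasted 48 h before reading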
# Procedure, shortened: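 Cytotoxicity read by CellTiter-Glo luminescence after 48 h compound exposure at 37C; percent activity scaled between DMSO-treated cells and cell-free wells. Spheroid formats used cells pre-formed 14 days in stem cell media on hydrogel.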
smiles,measurement,setting,value
CCCCc1ccc(NS(=O)(=O)c2ccc(C)c(C(=O)N3CCN(c4cccc(C)c4C)CC3)c2)cc1,Potency,[1],20.9 µM (active)
same,Potency,[2],inactive
CCOc1ccccc1N=Nc1c(C)[nH]n(-c2nc(-c3ccccc3)cs2)c1=O,Potency,[1],20.9 µM (active)
same,Potency,[3],11.8 µM (active)
O=C(O)c1nc(=O)[nH]c(=O)[nH]1,outcome,[4],inactive
CN1C(=O)C(Cc2c[nH]c3ccccc23)NC1=S (stereo unspecified),Potency,[5],inactive
same,Potency,[2],inactive
same,Potency,[6],inactive
same,IC50 (viability decrease),[7],inactive
CN(C)CCCNC(=O)c1ccc(-c2cc(O)c3ncccc3c2)cc1,Potency,[2],inactive
same,Potency,[6],inactive
Oc1ccc(C=Cc2cc(O)cc(O)c2)cc1,Potency,[3],18.7 µM (active)
Cc1cc(C(C)Nc2ccccc2)c2nc(N3CCOCC3)cc(=O)n2c1 (stereo unspecified),Potency,[3],23.5 µM (active)
COC(=O)Nc1ccc(-c2nc(N3CCOCC3)c3cnn(C4CCN(C(=O)OC)CC4)c3n2)cc1,Potency,[8],0.148 µM (active)
same,Potency,[2],0.264 µM (active)
same,Potency,[6],1.05 µM (active)
same,Potency,[9],inactive
CC(C)(C)c1[nH]cnc1C=c1[nH]c(=O)c(=Cc2ccccc2)[nH]c1=O,Potency,[8],inactive
same,Potency,[3],inactive
same,Potency,[10],0.0019 µM (active)
same,Potency,[6],14.8 µM (active)
same,IC50 (viability decrease),[7],0.0166 µM (active)
same,Potency,[9],0.0187 µM (active)
CO[C@H]1/C=C\O[C@@]2(C)Oc3c(C)c(O)c4c(O)c(c(C=NN5CCN(C6CCCC6)CC5)c(O)c4c3C2=O)NC(=O)C(C)=CC=C[C@H](C)[C@H](O)[C@@H](C)[C@@H](O)[C@@H](C)[C@H](OC(C)=O)[C@H]1C,Potency,[3],inactive
N#CC(c1ccc(Cl)cc1)c1c(Cl)cc(-n2ncc(=O)[nH]c2=O)cc1Cl (stereo unspecified),Potency,[3],inactive
same,outcome,[4],inactive
N#CC(=C1Nc2ccccc2S1)c1ccnc(OCc2ccc(CN3CCOCC3)cc2)n1,Potency,[3],7.43 µM (active)
Nc1ncnc2c1c(-c1cccc(OCc3ccccc3)c1)cn2C1CC(CN2CCC2)C1 (stereo unspecified),Potency,[3],4.69 µM (active)
CCC(=O)OCC(=O)[C@@]1(OC(=O)CC)[C@@H](C)C[C@@H]2[C@H]3CCC4=CC(=O)C=C[C@]4(C)[C@@]3(F)[C@@H](O)C[C@@]21C,Potency,[3],inactive
CN(C)N=Nc1nc[nH]c1C(N)=O,Potency,[3],inactive
Cc1nc2c([nH]1)CCN(C(=O)c1ccc(NC(=O)c3ccccc3-c3ccccc3)cc1)c1ccccc1-2,Potency,[3],inactive
Cn1cnc(-c2cc3nccc(Oc4ccc(NC(=S)NC(=O)Cc5ccccc5)cc4F)c3s2)c1,Potency,[3],18.7 µM (active)
Cn1cc(-c2ccc3nnc(Sc4ccc5ncccc5c4)n3n2)cn1,Potency,[8],inactive
same,Potency,[3],inactive
same,Potency,[2],inactive
same,Potency,[6],inactive
same,IC50 (viability decrease),[7],inactive
same,Potency,[9],inactive
OCCn1cc(-c2ccc3c(c2)CCC3=NO)c(-c2ccncc2)n1,Potency,[8],inactive
same,Potency,[2],inactive
same,Potency,[6],inactive
same,IC50 (viability decrease),[7],16.6 µM (active)
CO[C@@H]1C(N(C)C(=O)c2ccccc2)C[C@H]2O[C@]1(C)n1c3ccccc3c3c4c(c5c6ccccc6n2c5c31)C(=O)NC4=O (stereo partly specified),Potency,[3],3.32 µM (active)
O=C(Nc1ccccc1)Nc1ccc(-c2ccc(C(=O)[C@H]3CCC[C@H]3C(=O)O)cc2)cc1,Potency,[3],18.7 µM (active)
CN(C)CCOc1cc(-c2cn[nH]c2)ccc1NC(=O)C1COc2ccccc2O1 (stereo unspecified),Potency,[3],11.8 µM (active)
CC[C@H](C)C(=O)O[C@H]1C[C@H](O)C=C2C=C[C@H](C)[C@H](CC[C@@H](O)C[C@@H](O)CC(=O)O)[C@H]21,Potency,[3],20.9 µM (active)
same,outcome,[4],inactive
Cc1ccc(S(=O)(=O)OCC(=O)Nc2ccc(C(=O)O)c(O)c2)cc1,Potency,[3],11.8 µM (active)
CO[C@H]1/C=C\O[C@@]2(C)Oc3c(C)c(O)c4c(O)c(c5c(nc6cc(C)ccn65)c4c3C2=O)NC(=O)C(C)=CC=C[C@H](C)[C@H](O)[C@@H](C)[C@@H](O)[C@@H](C)[C@H](OC(C)=O)[C@H]1C,Potency,[3],inactive
O=C1C(CCC(O)c2ccc(F)cc2)C(c2ccc(O)cc2)N1c1ccc(F)cc1 (stereo unspecified),Potency,[8],inactive
same,Potency,[5],inactive
same,Potency,[2],inactive
same,Potency,[6],inactive
Clc1ccc(COC(Cn2ccnc2)c2ccc(Cl)cc2Cl)c(Cl)c1 (stereo unspecified),Potency,[3],18.7 µM (active)
Cc1cccc(-c2[nH]c(C(C)(C)C)nc2-c2ccc3c(c2)OCO3)n1,Potency,[3],10.5 µM (active)
CC1=C[C@@H]2[C@@H]([C@@H](O)C[C@@]3(C)[C@H]2C[C@@H](C)[C@]3(O)C(=O)CO)[C@@]2(C)Cc3cnn(-c4ccccc4)c3C=C12,Potency,[3],23.5 µM (active)
same,Potency,[5],inactive
same,Potency,[10],20.9 µM (active)
same,Potency,[6],26.4 µM (active)
same,IC50 (viability decrease),[7],20.9 µM (active)
Cc1cc(-c2ncc(CC(=O)Nc3ccc(-c4cnccn4)cn3)cc2C)ccn1,Potency,[3],23.5 µM (active)
